Measured values from the supplement of paper PMC9925115.
± gives the uncertainty stated by the source.

system: FLX1; experiment: cell viability z-score within plate (CellTiter-Glo), mean of 3 biological replicates; higher = higher viability relative to plate (less growth inhibition); conditions: 2 µM; time (hr): 120
Method: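 FLX1 fibrolamellar carcinoma cells (DNAJB1-PRKACA fusion), 600 cells/well in 384-well plates, treated with a Selleck kinase inhibitor library (L1200) at 2 uM for 5 days (120 hr); viability by CellTiter-Glo. A z-score was computed within each plate and averaged over three biological replicates.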

| SMILES | cell viability z-score within plate |
| --- | --- |
| Nc1ncnc2c1c(-c1cnc3[nH]ccc3c1)nn2C1CCCC1 | -0.241 ± 0.65 |
| CNc1nc(-c2ccc3c(N)n[nH]c3c2)cc(N2C[C@@H](C(=O)NC3CCCCC3)CC[C@H]2C)n1 | 0.0251 ± 0.54 |
| N#Cc1c(Oc2ccc(F)c(NC(=O)Cc3cccc(C(F)(F)F)c3)c2)ccc2nc(NC(=O)C3CC3)sc12 | 0.529 ± 0.94 |
| COc1cc(CCc2cc(NC(=O)c3ccc(N4CC(C)NC(C)C4)cc3)n[nH]2)cc(OC)c1 (stereo not given) | 1.18 ± 0.41 |
| C=CC(=O)Nc1cccc(Sc2nc(Nc3ccc(N4CCN(C)CC4)cc3)ncc2Cl)c1 | 0.081 ± 0.26 |
| NC(=O)c1ncn([C@@H]2O[C@H](CO)[C@@H](O)[C@H]2O)c1N [AICAR (Acadesine)] | 0.371 ± 0.82 |
| CC(C)(C)c1ccc(S(=O)(=O)/C=C/C#N)cc1 | -0.975 ± 1.1 |
| CCOc1cc(C(=O)N2CCC(N3CCN(C)CC3)CC2)ccc1Nc1ncc2c(n1)N(C1CCCC1)c1ccccc1C(=O)N2C | 0.444 ± 0.17 |
| Cc1c(F)cc(C(=O)NC2CC2)cc1-c1ccc(C(=O)NCC(C)(C)C)cn1 | -0.342 ± 0.51 |
| COc1ccc(-c2cc3c(C)nc(N)nc3n([C@H]3CC[C@H](OCCO)CC3)c2=O)cn1 | -0.872 ± 0.053 |
| Nc1ccc(C(=O)Nc2cccc(-c3nc(N4CCOCC4)c4oc5ncccc5c4n3)c2)cn1 | 0.775 ± 0.24 |
| O=C(O)[C@]1(Cc2cccc(Nc3nccs3)n2)CC[C@@H](Oc2cccc(Cl)c2F)CC1 | -1.08 ± 1 |
| CNC(=O)c1ccccc1Nc1nc(Nc2ccc(N3CCOCC3)cc2OC)ncc1Cl | 1.3 ± 1.2 |
| O=c1cc(N2CCOCC2)oc2c(-c3ccccc3)cccc12 | 0.828 ± 0.37 |
| N#CC(=C(/N)Sc1ccccc1N)/C(C#N)=C(\N)Sc1ccccc1N | -1.01 ± 0.4 |
| CCN1CCN(Cc2ccc(Nc3ncc(F)c(-c4cc(F)c5nc(C)n(C(C)C)c5c4)n3)nc2)CC1 | 0.939 ± 0.8 |
| CN(C)C/C=C/C(=O)Nc1cc2c(Nc3ccc(F)c(Cl)c3)ncnc2cc1O[C@H]1CCOC1 [Afatinib (BIBW2992)] | -0.688 ± 0.67 |
| O=c1cc(-c2cccc3c2Sc2ccccc2S3)oc(N2CCOCC2)c1 | 0.731 ± 0.28 |
| O=C1NC(=O)C(c2ccccc2[N+](=O)[O-])=C1Nc1ccc(O)c(Cl)c1 | 0.229 ± 0.58 |
| C[C@@H]1COC(Nc2ccc3ncnc(Nc4ccc(OCc5nccs5)c(Cl)c4)c3c2)=N1 [Varlitinib] | 0.0259 ± 0.81 |

| SMILES | cell viability z-score within plate |
| --- | --- |
| Cn1cc(C2=C(c3ccc(Cl)cc3Cl)C(=O)NC2=O)c2ccccc21 | -1.2 ± 0.71 |
| CCC[C@H](NC(=O)/C(C#N)=C/c1cccc(Br)n1)c1ccccc1 [Degrasyn (WP1130)] | -0.0534 ± 0.15 |
| Cc1c(NC(=O)c2ccc(C(C)(C)C)cc2)cccc1-c1cn(C)c(=O)c(Nc2ccc(C(=O)N3CCOCC3)cc2)n1 | 0.367 ± 0.26 |
| CNc1nc(Nc2cn(C(C)(C)C#N)nc2C)ncc1C(F)(F)F | 0.707 ± 0.76 |
| C=CC(=O)Nc1cccc(Nc2nc(Nc3ccc(N4CCN(C(C)=O)CC4)cc3OC)ncc2C(F)(F)F)c1 [Rociletinib (CO-1686, AVL-301)] | -0.855 ± 0.71 |
| O=C(Nc1cccc(Nc2ncc(Br)c(NCCc3cnc[nH]3)n2)c1)N1CCCC1 | 0.384 ± 0.1 |
| CN1CCN(c2cccc(Nc3nc4c(-c5ccc(S(C)(=O)=O)cc5)cccn4n3)c2)CC1 | 1.01 ± 0.27 |
| Cc1ccc(NC(=O)c2ccc(CN3CCN(C)CC3)cc2)cc1Nc1nc(-c2cccnc2)cs1 [Masitinib (AB1010)] | -1.52 ± 1.2 |
| C#Cc1cccc(Nc2ncnc3cc4c(cc23)OCCOCCOCCO4)c1 [Icotinib] | 0.676 ± 0.52 |
| CSc1cccc(Nc2ncc3cc(-c4c(Cl)cccc4Cl)c(=O)n(C)c3n2)c1 | 0.169 ± 0.22 |
| COc1ccc(S(=O)(=O)N(C(C)=O)c2ccccc2/C=C/c2cc[n+]([O-])cc2)cc1 | 0.21 ± 0.36 |
| C=CC(=O)Nc1cccc(Nc2nc(Nc3ccc(OCCOC)cc3)ncc2F)c1 | -0.411 ± 0.22 |
| N#Cc1c(NC(=O)c2cccc3ccccc23)sc2c1CCCC2 [JNK Inhibitor IX] | 0.195 ± 0.75 |
| O=c1sn(-c2cccc3ccccc23)c(=O)n1Cc1ccccc1 [Tideglusib] | -2.63 ± 1.1 |
| COc1ccc(F)c(F)c1C(=O)c1cnc(NC2CCN(S(C)(=O)=O)CC2)nc1N | 0.272 ± 0.44 |
| O=C(c1cccc(Cl)c1F)N1CCN(Cc2cccc(Nc3nccs3)n2)CC1 | -0.394 ± 0.96 |
| COc1cc2ncnc(Nc3ccc(F)c(Cl)c3)c2cc1NC(=O)/C=C/CN1CCCCC1 | 0.26 ± 0.81 |
| COc1c(C)c(C(=O)c2ccc(N)c(C(=O)O)c2)n2ccccc12 | 0.661 ± 0.44 |
| COc1cc2ncnc(Nc3ccc(F)c(Cl)c3)c2cc1OCCCN1CCOCC1 [Gefitinib (ZD1839)] | -1.17 ± 1.2 |
| CNC(=O)CN1CCC(Oc2cc3c(Nc4cccc(Cl)c4F)ncnc3cc2OC)CC1 [Sapitinib (AZD8931)] | 0.472 ± 0.47 |
